From PubChem
FLuc counter: firefly luciferase modulation, counter-screen for miR-21 project; purified FLuc, Km substrates, luminescence inhibition; P08659; AID 588342; 6.9% of 360,000 active; Potency, µM (titrated, usually from 57.5 µM), for inactives: at the highest dose activity change, negative = inhibition, hits mostly inhibitors;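 further: plate controls were vehicle for no effect and reference inhibitor for full effect; nearly all actives have a fitted effect of over 55% in size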
Target sequence (P08659 whole entry, looked up): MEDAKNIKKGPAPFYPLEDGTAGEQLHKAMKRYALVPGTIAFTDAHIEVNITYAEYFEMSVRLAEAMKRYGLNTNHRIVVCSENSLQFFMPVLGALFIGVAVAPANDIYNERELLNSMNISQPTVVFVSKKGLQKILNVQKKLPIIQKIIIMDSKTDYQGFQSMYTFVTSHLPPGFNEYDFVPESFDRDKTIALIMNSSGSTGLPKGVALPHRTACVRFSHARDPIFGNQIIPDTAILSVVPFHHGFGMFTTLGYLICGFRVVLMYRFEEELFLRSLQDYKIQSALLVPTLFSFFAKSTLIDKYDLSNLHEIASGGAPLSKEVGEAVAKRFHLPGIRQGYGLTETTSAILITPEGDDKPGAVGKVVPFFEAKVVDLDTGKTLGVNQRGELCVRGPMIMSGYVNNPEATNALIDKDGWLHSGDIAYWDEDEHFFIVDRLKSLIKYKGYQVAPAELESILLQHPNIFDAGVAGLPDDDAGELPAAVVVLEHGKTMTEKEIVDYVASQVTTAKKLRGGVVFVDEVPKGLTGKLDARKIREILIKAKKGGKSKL
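Purified P. pyralis luciferase (10nM final) with 10uM D-luciferin and 10uM ATP (Km levels) in 50mM Tris acetate pH 7.5, 10mM Mg acetate, 0.01% Tween-20, 0.05% BSA; qHTS 6-point titration, ~60 µM downward; luminescence read.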
ELG1 genotox: induces genotoxicity in HEK293T cells with luciferase-tagged ELG1 | HEK293T ELG1-luciferase reporter, luminescence, 16 h | Potency, µM (highest dose often 46 µM), without a hit: at the top dose activity change, positive = activation, actives largely listed as activators | 1.3% of 330,000 active | AID 504466; further: % of control where 0% means no effect; nearly all actives have a fitted effect of over 60% in size
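Reporter readout depends on ELG1 protein level, which increases with genetic stress. After 16 hr compound exposure at 37 °C, luciferase activity was quantified using ONE-Glo.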
SMN2 splice up: SMN2 splice variant enhancement | HEK293 SMN2-luciferase splicing reporter, luminescence, 30-36 h | Potency, µM (doses to about 46.1 µM), for inactives: at the highest dose activity change, positive = activation, actives largely listed as activators | 2.8% of 210,000 active; further: % of control where 0% means no effect; nearly all actives have a fitted effect of over 55% in size
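qHTS luciferase splicing reporter: luminescence rises when SMN2 exon 7 is included in transfected HEK293 cells. Compound exposure lasted 30-36 h at 37C, with 4.5 mM final sodium butyrate as control, followed by a ONE-Glo read.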
Rab9 promoter act: Rab9 promoter activation | 2.8% of 320,000 active | Potency, µM (titrated, usually from 9.22 µM), without a hit: top-dose activation, negative = inhibition, most hits filed as activators | AID 485297 | Huh7 Rab9 promoter-luciferase reporter, luminescence, 24 h; further: % of control where 0% means no effect; nearly all actives have a fitted effect of over 60% in size
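Promoter activation is measured as luciferase luminescence in Huh7 cells stably transfected with a Rab9 promoter–luciferase construct, following 24 h compound exposure at 37 °C and 10 min reagent incubation at ambient temperature.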
NPC1 prom act: NPC1 promoter activation; Huh7 NPC1 promoter luciferase reporter, 24 h; Potency, µM (doses to about 9.22 µM), inactives show at the highest dose activation, actives largely listed as activators; 2.4% of 320,000 active; AID 485313; further: % of control where 0% means no effect; nearly all actives have a fitted effect of over 60% in size
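Readout is luciferase luminescence, reflecting NPC1 promoter activation in stably transfected Huh7 cells after 24 h compound exposure at 37 °C in reduced-serum medium with 10% FBS.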
* hit, by the source's call; u = inconclusive; x = not tested or not shown; [ ] = dose if it differs, or a comment. Hits are enriched below; roughly 7.4% of the tested compounds scored in any of these assays. The call rests on the fitted dose curve; in most records, active means well fitted curve in the direction sought with a large enough effect; inconclusive means small, poorly fitted or top-dose-only effect, or another doubt; inactive means no such curve, though single readings can be large; an effect the other way counts as inactive or inconclusive. Potency means the concentration at half of the fitted maximal effect.

SMILES	FLuc counter	ELG1 genotox	SMN2 splice up	Rab9 promoter act	NPC1 prom act
CCc1ccc(NC(=S)N2CCCC(C(F)(F)F)C2)cc1 (stereo not drawn)	15µM*	4%	-12%	2%	1%
C[C@H](CO)N1C[C@H](C)[C@@H](CN(C)CC2CCCCC2)Oc2c(NC(=O)Cc3ccccc3)cccc2C1=O	x	-4%	x	x	x
COc1cc(NC(=O)c2noc3c2CCc2ccccc2-3)cc(OC)c1OC	u	x	-29%	x	x
O=C(CN1C(=O)NC2(CCOc3ccccc32)C1=O)NCc1ccccc1 (stereo not drawn)	x	-1%	x	x	x
CC(=C/c1ccccc1)/C=N/NC(=O)c1cnccn1	4.8µM*	8.9µM*	u	u	4µM*
CN(C)c1ccc(N2CC(C)(C)C2=O)cc1	u	3%	21%	22%	12%
CCOC(=O)Cn1c(=O)n(CC2CCCO2)c2nc(-c3c(F)cccc3Cl)nc(C(N)=O)c21 (stereo not drawn)	4%	x	x	x	x
Cc1ccc(C(=O)Nc2ccccc2C(=O)NC(CC(=O)O)C(=O)O)cc1 (stereo not drawn)	15µM*	5%	-1%	12%	17%
COc1cc(C(=O)N/N=C/c2ccc(OC(=O)c3cccc(C)c3)cc2)ccc1O	u	4%	x	-5%	-2%
CC1CCCCN1S(=O)(=O)c1ccc(C(=O)Nc2sc3c(c2C(N)=O)CC(C)(C)NC3(C)C)cc1 (stereo not drawn)	5%	x	x	x	x
O=C(Nc1cnccn1)Nc1ccc(Cl)cc1Cl	-6%	6%	x	u	22%
Cc1ccc(N2C(=S)N=C(Nc3ccccc3C)C23CCOC(C)(C)C3)cc1 (stereo not drawn)	4%	-1%	-15%	0%	-4%
COc1cccc(-c2cc(C(=O)NCc3ccco3)c3ccccc3n2)c1	21µM*	-11%	x	1%	9%
Cc1nc2c(cc1C#N)C(=O)c1ccccc1-2	2%	3%	6%	2%	-2%
O=C(CN1C(=O)c2ccccc2S1(=O)=O)NCc1ccccc1Cl	-20%	0%	2%	3%	-2%
O=c1c2c([N+](=O)[O-])cc([N+](=O)[O-])cc2sn1Cc1ccccc1	9.5µM*	-1%	x	5%	-4%
CCC(=O)c1ccc(OCC(=O)NCCc2ccccn2)cc1	-1%	0%	4%	10%	-1%
CCC(Sc1nc2ccccc2c2nc(CCc3c(C)n[nH]c3C)nn12)C(=O)Nc1ccc(OC)cc1 (stereo not drawn)	-3%	x	x	x	x
CCOc1ccc(C(=O)C(C)OC(=O)CN2C(=O)NC(C)(C)C2=O)cc1 (stereo not drawn)	2%	2%	x	-4%	-3%
Cc1nc(NC(=O)c2oc3ccccc3c2C)sc1C(=O)N(C)C	11µM*	u	10µM*	2.8µM*	u
N#C/C(=C/c1cccnc1)c1ccccc1	-16%	4%	x	3%	4%
COc1cc(/C=C/C(=O)OCC(=O)N(C)C2CCS(=O)(=O)C2)ccc1OC(F)F (stereo not drawn)	-1%	5%	x	7%	-5%
Cc1nn(-c2ccc(Cl)nn2)c(=O)c2ccccc12	17µM*	u	u	u	18%
COc1cc(OC)c(OC)cc1/C=N/N(C)c1ccccc1	-17%	3%	-18%	2%	4%
COCC(=O)Nc1cccc(C(F)(F)F)c1	0%	0%	3.5µM*	-1%	-2%
SMILES	FLuc counter	ELG1 genotox	SMN2 splice up	Rab9 promoter act	NPC1 prom act
Cc1ccc(C(=O)NNC(=O)C2CCN(c3ncccn3)CC2)cc1	-1%	-2%	x	6%	1%
CC1CCCN(c2ccc(C(=O)NCC3CCCO3)cn2)C1 (stereo not drawn)	u	16%	13µM*	u	u
O=C(Cc1ccccc1)N/N=C/c1ccc2c(c1)OCO2	15µM*	u	16µM*	4µM*	2.5µM*
CCc1c(C(=O)NCCc2ccc(N3CCCCC3)cc2)[nH]c2ccc(Cl)cc12	x	x	x	-12%[46.1 µM]	-1%[46.1 µM]
COc1cc(NC(=O)NC2Cc3ccccc3C2)cc(OC)c1	17µM*	8%	x	15%	5%
COc1cccc(CNc2nc3ccccc3n2C)c1O	9.5µM*	9.2µM*	x	1.8µM*	1µM*
CCOc1ccc(N=C(/C(C(=O)C(=O)N2CCOCC2)=C(\O)c2ccccc2)c2ccccc2)cc1	u	u	13µM*	u	u
COc1cc(OC)c(C(=O)O/N=C(\N)c2ccc(C)cc2)cc1OC	u	0%	x	3%	-2%
Cc1ccc(Nc2nnc(SC3CCOC3=O)s2)cc1 (stereo not drawn)	17µM*	3%	14%	-3%	7%
NS(=O)(=O)c1ccc(CCNC(=S)NC(=O)c2ccccc2Br)cc1	x	-1%	x	x	x
COCCNc1nc(C)nc2c1nc(-c1ccccc1)n2CCN(C)C	x	x	-10%	x	x
CC(=C\c1ccccc1)/C=C1/SC(=O)N(CCCC(=O)Nc2ccc(C(=O)O)cc2)C1=O	17µM*	u	8%	2%	17%
CCCCc1nn2c(=O)cc(COC(=O)C3CCCCC3)nc2s1	-19%	x	x	x	x
N#C/C(C(=O)Nc1ccc(Cl)cc1)=C(/S)Nc1ccccc1	15µM*	-3%	x	-1%	0%
O=C1N=C(N2CCOCC2)S/C1=C/c1cccs1	u	5%	6%	-2%	2%
Cc1ccc(OCC(=O)N/N=C/C=C/c2ccco2)cc1	19µM*	-1%	-1%	-5%	-2%
O=S(=O)(Nc1cccc(-c2ccc(N3CCCCC3)nn2)c1)c1ccc(F)cc1F	1.9µM*	x	x	x	x
O=C(NCC1CCCO1)c1ccc(NC(=O)c2cccc([N+](=O)[O-])c2)cc1 (stereo not drawn)	-1%	-9%	x	-7%	2%
CN(C)S(=O)(=O)c1cccc(N=C2NN=C(c3ccccc3)CS2)c1	u	-1%	-58%	8%	-1%
O=C(CC1N=C2c3ccccc3N=C(SCc3ccccc3Cl)N2C1=O)NCCc1ccccc1 (stereo not drawn)	0%	x	x	x	x
CC1CCCN(CC(O)COc2ccc(S(=O)(=O)N3CCCC3)cc2[N+](=O)[O-])C1 (stereo not drawn)	3%	1%	x	-12%	1%
CCOC(=O)c1cc(C)n(-c2ccccc2)c1C	15µM*	u	x	25%	0%
O=C(/C(=N/N=C/c1ccc(O)c(O)c1O)c1ccccc1)c1ccccc1	-7%	-3%	3.2µM*	-2%	1%
O=C(COC(=O)CNC(=O)c1sc2ccccc2c1Cl)NC1CCS(=O)(=O)C1 (stereo not drawn)	17µM*	-2%	x	2%	-1%
Cc1ccc(NC(=O)CCCc2ccccc2)nc1	17µM*	u	16µM*	4µM*	u
Cc1cccc(NC(=O)Cn2nnc3ccccc32)c1	u	u	2%	2.8µM*	2.8µM*
Cc1ccc(-n2nc3cc(C)c(NC(=S)NC(=O)/C=C/c4ccco4)cc3n2)cc1	11µM*	8.2µM*	u	-9%	-3%
O=C1Nc2c(c(=O)[nH]c(=O)n2-c2ccc(F)cc2)C1(NS(=O)(=O)c1ccccc1)C(F)(F)F (stereo not drawn)	0%	1%	x	-2%	17%
COC(=O)C(C(=O)OC)[C@@H](NC(=O)OCc1ccccc1)c1ccccc1	x	x	8%	x	x
